Vc quorum ag: induces V. cholerae light production without autoinducers; V. cholerae BH1578 lux reporter, luminescence, 6 h; activation, % at 18.7 µM; 0.16% of 350,000 active; AID 588436; in the data active = activation mostly above about 9.7%, no sharp cut-off; inconclusive = no clear call, values can overlap the other calls; inactive = mostly below about 3.7%
BoNT-A LC inh2: blocks Botulinum neurotoxin A light chain protease. multiplex microsphere protease substrate cleavage, flow cytometry. inhibition, % at 10 µM. 0.17% of 360,000 active. AID 588499; also: plate controls were buffer without enzyme for full effect and enzyme alone for no effect
BJeLR viability: kills HRASV12-expressing BJeLR cells | inhibition, % (no concentration beside the values) | 0.17% of 300,000 active | BJeLR (HRASV12) viability, CellTiter-Glo ATP luminescence, 48 h; in the data active = inhibition above about 50%; inconclusive = no clear call, values can overlap the other calls
BoNT F protease: BoNT F light chain protease inhibition; inhibition, % at 10 µM; 0.22% of 360,000 active; Multiplex microsphere protease cleavage assay, flow cytometry; AID 588497; in the data active = inhibition above about 35%, passing the limit was not always enough; inconclusive = no clear call, values can overlap the other calls; also: plate controls were buffer without enzyme for full effect and enzyme alone for no effect
Anthrax LF prot: blocks Bacillus anthracis lethal factor protease. 0.12% of 360,000 active. P15917. multiplex microsphere protease cleavage assay, LF. inhibition, % at 10 µM; also: plate controls were buffer without enzyme for full effect and enzyme alone for no effect
Bead autofluor: flagged as autofluorescent in microsphere protease counterscreen. compound autofluorescence counterscreen, microsphere flow cytometry; active compounds read high. fluorescence intensity (test concentration not listed). 3.1% of 360,000 active; in the data active = fluorescence intensity above about 16000; inconclusive = no clear call, values can overlap the other calls
* = called active by the depositor. In the library only some 3.7% were active in any assay of this set; here they are far more common. Rule as the data show it, unless noted: active = inhibition above about 30%; inconclusive = no clear call, values can overlap the other calls; inactive = below that.

What do the screens show for `C=CCn1c(SCC(=O)Nc2ccc(C(=O)OCC)cc2)nnc1-c1cccs1`?
Vc quorum ag: inactive; BoNT-A LC inh2: -1; BJeLR viability: -7; BoNT F protease: 6; Anthrax LF prot: 2; Bead autofluor: 3726

Results for c1ccc(Nc2ccccc2Nc2ccccn2)nc1 ?
Vc quorum ag: inactive; BoNT-A LC inh2: -1; BJeLR viability: 1; BoNT F protease: -3; Anthrax LF prot: 1; Bead autofluor: 20926*

What do the screens show for `CC1(C)Cc2cccc(OC(=O)NC3CCCCC3)c2O1`?
BoNT-A LC inh2: 0; BoNT F protease: -2; Anthrax LF prot: -5; Bead autofluor: 5605

What do the screens show for `N#C/C(=C\c1cn(CCOc2ccccc2F)c2ccccc12)C(=O)NCc1cccs1`?
Vc quorum ag: 0; BoNT-A LC inh2: 0; BJeLR viability: -3; BoNT F protease: 1; Anthrax LF prot: 0; Bead autofluor: 2181

Results for Cc1cc(/C=N/n2cnnc2)c(C)n1-c1ccc(C(=O)O)cc1 ?
Vc quorum ag: -5; BoNT-A LC inh2: -2; BJeLR viability: -7; BoNT F protease: -2; Anthrax LF prot: -2; Bead autofluor: 23182*

How did O=c1[nH]c2cc3c(cc2cc1C(c1nnnn1CC1CCCO1)N1CCCCCC1)OCCO3 (stereo not given) do in these assays?
Vc quorum ag: inactive; BoNT-A LC inh2: -4; BJeLR viability: 0; BoNT F protease: -6; Anthrax LF prot: 1; Bead autofluor: 22706*

How did COc1cccc(OCCOc2c(OC)cccc2OC)c1 do in these assays?
Vc quorum ag: inactive; BoNT-A LC inh2: 0; BJeLR viability: -4; BoNT F protease: 37*; Anthrax LF prot: -1; Bead autofluor: 3426

Results for CCNC(=O)C1CN(S(=O)(=O)c2ccccc2)CCN1S(=O)(=O)c1ccccc1 (stereo not given) ?
Vc quorum ag: -2; BoNT-A LC inh2: 0; BJeLR viability: 22; BoNT F protease: 5; Anthrax LF prot: 1; Bead autofluor: 9897

Results for CCCCOC(=S)NC(=O)c1sc2ccccc2c1Cl ?
Vc quorum ag: inactive; BoNT-A LC inh2: -1; BJeLR viability: 0; BoNT F protease: -1; Anthrax LF prot: -2; Bead autofluor: 23574*

What do the screens show for `COc1ccc(CCN2CC(C(=O)NCCCc3ccncc3)CCC2=O)cc1` (stereo not given)?
Vc quorum ag: 0; BoNT-A LC inh2: 0; BoNT F protease: 0; Anthrax LF prot: -2; Bead autofluor: 2910

How did CCCN(CCC)C(=O)CC(c1ccccc1)c1cc(Br)ccc1O (stereo not given) do in these assays?
Vc quorum ag: inactive; BoNT-A LC inh2: 4; BoNT F protease: 2; Anthrax LF prot: -1; Bead autofluor: 22655*

What do the screens show for `O=C(Nc1nnc([C@@H]2C[C@H](O)[C@@H](CO)O2)s1)Nc1ccccc1Oc1ccccc1`?
Vc quorum ag: 0; BoNT-A LC inh2: 0; BoNT F protease: -12; Anthrax LF prot: -4; Bead autofluor: 3365

How did CC1CCN(C(=O)CCc2nc3cc(S(=O)(=O)N(C)C)ccc3n2C)CC1 do in these assays?
Vc quorum ag: inactive; BoNT-A LC inh2: inconclusive; BJeLR viability: 3; BoNT F protease: -4; Anthrax LF prot: 1; Bead autofluor: 20932*

Results for COc1ccc(C(=O)OCCN=C2NS(=O)(=O)c3ccccc32)cc1OC ?
Vc quorum ag: inactive; BoNT-A LC inh2: 7; BJeLR viability: -13; BoNT F protease: 7; Anthrax LF prot: 2; Bead autofluor: 21489*

Results for CC(=O)c1ccc(OCC(O)CN2CCN(c3ccc(F)cc3)CC2)cc1 (stereo not given) ?
Vc quorum ag: inactive; BoNT-A LC inh2: -2; BJeLR viability: -6; BoNT F protease: inconclusive; Anthrax LF prot: -6; Bead autofluor: 3899

Results for Cc1ccccc1-c1nc(CN2CCC(C(=O)NCCN3CCOCC3)CC2)c(C)o1 ?
Vc quorum ag: inactive; BoNT-A LC inh2: -1; BJeLR viability: 1; BoNT F protease: -2; Anthrax LF prot: -1; Bead autofluor: 6942

Screening results from PubChem.
